Experimental data from ChEMBL document CHEMBL3988442, “University of Dundee, Small-Polar-MMV Screening Library” (2021).
For some assays here: Entries with a potency or affinity are not part of this list.

Columns and labels:
Design in all cases: scale not given: direction of the effect not stated beside the values
[1] = target: Protein translocase subunit SecA (Escherichia coli (strain K12)) (UniProt P10408); test: Assay to Identify E. coli SecA ATPase Inhibitors; type: functional; details: 30 µM
[2] = target: T1, Ubiquitin-activating enzyme e1, putative (Leishmania donovani (strain BPK282A1)) (UniProt E9BSI1); test: Leishmania donovani Ubiquitin Activating Enzyme (LdE1); type: functional; details: 30 µM
T1 sequence (whole entry): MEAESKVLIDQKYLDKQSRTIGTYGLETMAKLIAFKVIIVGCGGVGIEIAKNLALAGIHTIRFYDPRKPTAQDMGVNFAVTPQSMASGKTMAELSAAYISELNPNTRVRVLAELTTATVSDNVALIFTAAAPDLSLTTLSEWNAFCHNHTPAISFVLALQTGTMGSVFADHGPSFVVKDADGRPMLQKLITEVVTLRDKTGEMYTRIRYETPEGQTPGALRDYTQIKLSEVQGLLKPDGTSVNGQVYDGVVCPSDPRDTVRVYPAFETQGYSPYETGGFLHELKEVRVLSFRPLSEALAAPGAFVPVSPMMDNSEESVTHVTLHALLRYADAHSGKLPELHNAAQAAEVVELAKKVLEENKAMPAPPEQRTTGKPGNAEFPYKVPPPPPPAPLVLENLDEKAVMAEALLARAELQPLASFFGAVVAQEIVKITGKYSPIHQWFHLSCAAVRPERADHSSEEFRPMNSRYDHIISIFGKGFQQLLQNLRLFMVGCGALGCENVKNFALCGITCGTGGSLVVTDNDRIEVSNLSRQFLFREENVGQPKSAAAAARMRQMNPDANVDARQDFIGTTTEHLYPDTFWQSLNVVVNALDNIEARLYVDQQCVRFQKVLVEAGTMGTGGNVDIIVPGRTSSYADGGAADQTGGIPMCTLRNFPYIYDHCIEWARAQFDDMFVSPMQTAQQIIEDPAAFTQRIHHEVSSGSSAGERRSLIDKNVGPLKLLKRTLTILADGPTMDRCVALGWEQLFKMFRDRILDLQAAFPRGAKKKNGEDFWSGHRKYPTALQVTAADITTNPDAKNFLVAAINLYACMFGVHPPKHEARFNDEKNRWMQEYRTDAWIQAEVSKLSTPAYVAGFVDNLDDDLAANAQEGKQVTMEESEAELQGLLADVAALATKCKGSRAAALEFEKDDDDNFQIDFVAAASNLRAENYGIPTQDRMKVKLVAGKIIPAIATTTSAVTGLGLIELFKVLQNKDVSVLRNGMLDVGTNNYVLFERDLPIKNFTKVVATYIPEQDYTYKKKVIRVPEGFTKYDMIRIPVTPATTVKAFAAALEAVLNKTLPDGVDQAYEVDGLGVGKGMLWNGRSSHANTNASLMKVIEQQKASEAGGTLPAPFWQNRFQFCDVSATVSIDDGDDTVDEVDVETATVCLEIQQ

[3] = target: AMP-activated protein kinase, AMPK (Homo sapiens) (UniProt P54646+O43741+P54619+Q9UGJ0+Q9Y478+Q13131+Q9UGI9); test: AMP-dependent Kinase enzyme assay. An in vitro enzyme assay that detects ADP turnover that is directly proportional to AMPK activity. This uses naive AMPK that is activated during the assay with MK-8722; type: functional; details: 30 µM
[4] = target: Sialic acid-binding Ig-like lectin 9 (Homo sapiens) (UniProt Q9Y336); test: Hs-Siglec9 ALPHAscreen SOP 20170721; details: 10 µM
[5] = system: Trypanosoma cruzi; test: Trypanosoma cruzi phosphomannomutase and mannose-1-phosphate guanylyltransferase assay; type: functional; details: 10 µM
[6] = target: T2, Arginase-2, mitochondrial (Homo sapiens) (UniProt P78540); test: in vitro enzyme assay to detect the production of urea directly proportional to the activity of Arginase II; type: functional; details: 33.3 µM; further: in the data most compounds retested in dose-response had high values
T2 sequence (whole entry): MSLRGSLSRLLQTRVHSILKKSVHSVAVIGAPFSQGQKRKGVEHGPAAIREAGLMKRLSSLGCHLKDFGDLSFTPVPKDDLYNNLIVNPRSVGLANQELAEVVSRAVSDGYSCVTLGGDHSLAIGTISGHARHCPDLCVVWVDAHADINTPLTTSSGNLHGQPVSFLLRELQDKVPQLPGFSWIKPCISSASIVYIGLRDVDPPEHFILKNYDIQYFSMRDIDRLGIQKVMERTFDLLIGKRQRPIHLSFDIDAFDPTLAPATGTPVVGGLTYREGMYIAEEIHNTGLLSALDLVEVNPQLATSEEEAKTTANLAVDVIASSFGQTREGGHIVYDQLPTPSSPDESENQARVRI

[7] = target: T3, Proteasome subunit beta (Trypanosoma cruzi) (UniProt O96673); test: Trypanosoma cruzi proteasome chymotrypsin-like activity (TcProtChymo) assay.; further: in the data most compounds retested in dose-response had high values; type: functional; details: 9.37 µM
T3 sequence (whole entry): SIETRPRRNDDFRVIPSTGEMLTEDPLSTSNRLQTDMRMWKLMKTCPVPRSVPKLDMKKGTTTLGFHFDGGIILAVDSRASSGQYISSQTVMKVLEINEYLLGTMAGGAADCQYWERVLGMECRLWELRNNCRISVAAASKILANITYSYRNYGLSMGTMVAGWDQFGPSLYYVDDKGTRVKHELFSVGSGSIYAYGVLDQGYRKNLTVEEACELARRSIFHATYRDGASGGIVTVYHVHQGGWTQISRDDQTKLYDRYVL

[8] = organism: Homo sapiens; test: To identify inhibition of the IFN signalling (Jak-Stat) pathway via expression of an eGFP reporter gene under the control of an IFN-stimulated response element (ISRE) containing MxA promoter.; type: functional; details: 30 µM
[9] = target: T4, Tyrosyl-tRNA synthetase, putative (Trypanosoma cruzi (strain CL Brener)) (UniProt Q4DSP6); test: Trypanosoma cruzi tyrosyl tRNA synthetase (TcYRS) _High Tyrosine SOP; type: functional; details: 30 µM; further: in the data most compounds retested in dose-response had high values
T4 sequence (whole entry): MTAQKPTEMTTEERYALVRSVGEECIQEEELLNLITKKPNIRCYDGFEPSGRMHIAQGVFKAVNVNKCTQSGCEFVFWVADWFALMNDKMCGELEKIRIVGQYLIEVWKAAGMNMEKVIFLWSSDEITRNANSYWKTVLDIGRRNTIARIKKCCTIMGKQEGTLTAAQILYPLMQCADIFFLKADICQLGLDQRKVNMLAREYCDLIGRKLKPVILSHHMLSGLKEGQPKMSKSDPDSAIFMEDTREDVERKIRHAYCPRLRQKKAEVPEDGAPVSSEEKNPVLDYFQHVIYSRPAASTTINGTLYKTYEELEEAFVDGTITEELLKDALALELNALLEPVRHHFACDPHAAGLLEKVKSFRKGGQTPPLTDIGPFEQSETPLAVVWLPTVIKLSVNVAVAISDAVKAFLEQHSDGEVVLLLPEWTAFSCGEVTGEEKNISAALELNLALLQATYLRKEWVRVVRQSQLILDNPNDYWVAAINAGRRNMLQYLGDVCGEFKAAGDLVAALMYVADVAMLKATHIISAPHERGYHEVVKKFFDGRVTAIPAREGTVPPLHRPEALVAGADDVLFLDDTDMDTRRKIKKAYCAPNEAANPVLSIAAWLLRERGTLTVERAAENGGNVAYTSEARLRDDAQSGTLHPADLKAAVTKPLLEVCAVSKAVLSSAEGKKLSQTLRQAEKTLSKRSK

[10] = target: T4, Tyrosyl-tRNA synthetase, putative (Trypanosoma cruzi (strain CL Brener)); test: Trypanosoma cruzi tyrosyl tRNA synthetase (TcYRS) SOP; type: functional; details: 30 µM
[11] = target: Chromo domain-containing protein 1 (Saccharomyces cerevisiae (strain ATCC 204508 / S288c) (Baker's yeast)) (UniProt P32657); test: ScCHD-1 Enzyme Inhibition Assay; type: functional; details: 30 µM; further: in the data most compounds retested in dose-response had high values
Sequence of Chromo domain-containing protein 1 (Saccharomyces cerevisiae (strain ATCC 204508 / S288c) (Baker's yeast)) (P32657 whole entry, the tested form may be a part): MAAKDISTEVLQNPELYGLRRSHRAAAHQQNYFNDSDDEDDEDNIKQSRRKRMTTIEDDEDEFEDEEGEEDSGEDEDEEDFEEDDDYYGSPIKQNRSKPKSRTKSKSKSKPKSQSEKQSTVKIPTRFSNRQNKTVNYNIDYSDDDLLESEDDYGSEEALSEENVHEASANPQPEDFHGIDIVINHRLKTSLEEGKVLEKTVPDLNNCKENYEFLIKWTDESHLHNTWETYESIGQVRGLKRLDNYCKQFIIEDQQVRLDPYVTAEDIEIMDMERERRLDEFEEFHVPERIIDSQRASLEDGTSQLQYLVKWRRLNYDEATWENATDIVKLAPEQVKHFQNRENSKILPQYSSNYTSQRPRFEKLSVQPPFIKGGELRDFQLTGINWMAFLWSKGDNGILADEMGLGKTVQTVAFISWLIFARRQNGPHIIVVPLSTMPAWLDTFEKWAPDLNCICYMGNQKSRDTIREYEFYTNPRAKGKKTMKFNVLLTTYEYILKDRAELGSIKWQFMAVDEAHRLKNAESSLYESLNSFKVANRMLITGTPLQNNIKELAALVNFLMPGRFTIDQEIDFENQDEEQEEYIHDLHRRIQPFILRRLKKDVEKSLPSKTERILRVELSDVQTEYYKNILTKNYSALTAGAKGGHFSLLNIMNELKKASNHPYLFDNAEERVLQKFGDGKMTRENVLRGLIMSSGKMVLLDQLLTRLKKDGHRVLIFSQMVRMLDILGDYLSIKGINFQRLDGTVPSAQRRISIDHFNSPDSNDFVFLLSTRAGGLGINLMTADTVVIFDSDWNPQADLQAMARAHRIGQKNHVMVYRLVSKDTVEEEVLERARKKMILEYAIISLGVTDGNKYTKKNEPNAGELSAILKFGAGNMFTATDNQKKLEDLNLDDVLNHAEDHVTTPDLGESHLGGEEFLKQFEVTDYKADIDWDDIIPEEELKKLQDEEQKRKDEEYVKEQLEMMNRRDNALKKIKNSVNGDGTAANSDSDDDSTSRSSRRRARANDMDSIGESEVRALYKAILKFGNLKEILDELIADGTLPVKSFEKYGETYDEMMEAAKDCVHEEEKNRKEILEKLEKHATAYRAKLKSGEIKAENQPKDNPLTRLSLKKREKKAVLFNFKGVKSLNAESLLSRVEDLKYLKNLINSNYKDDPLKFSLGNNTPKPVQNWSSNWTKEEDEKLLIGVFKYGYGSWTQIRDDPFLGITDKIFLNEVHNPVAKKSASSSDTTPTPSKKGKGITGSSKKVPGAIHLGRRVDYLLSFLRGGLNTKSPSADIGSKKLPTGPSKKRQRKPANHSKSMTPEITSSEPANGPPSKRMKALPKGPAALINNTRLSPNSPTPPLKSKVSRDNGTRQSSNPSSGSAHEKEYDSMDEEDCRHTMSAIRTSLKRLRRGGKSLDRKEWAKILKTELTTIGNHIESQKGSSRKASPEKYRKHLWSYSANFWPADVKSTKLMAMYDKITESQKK

Sequence of Sialic acid-binding Ig-like lectin 9 (Homo sapiens) (Q9Y336 whole entry): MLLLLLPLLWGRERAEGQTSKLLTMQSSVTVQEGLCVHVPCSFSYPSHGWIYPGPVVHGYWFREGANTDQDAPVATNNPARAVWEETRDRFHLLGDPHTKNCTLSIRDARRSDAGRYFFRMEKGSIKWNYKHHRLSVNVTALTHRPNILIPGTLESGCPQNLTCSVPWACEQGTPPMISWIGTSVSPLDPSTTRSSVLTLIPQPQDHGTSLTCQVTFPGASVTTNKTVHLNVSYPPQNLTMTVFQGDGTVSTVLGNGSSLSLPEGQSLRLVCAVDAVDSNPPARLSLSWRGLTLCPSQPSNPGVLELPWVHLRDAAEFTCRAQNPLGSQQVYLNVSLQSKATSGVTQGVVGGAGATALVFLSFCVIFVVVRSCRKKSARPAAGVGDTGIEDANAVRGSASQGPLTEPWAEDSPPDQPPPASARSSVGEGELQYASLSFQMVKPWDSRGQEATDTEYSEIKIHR
Sequence of Protein translocase subunit SecA (Escherichia coli (strain K12)) (P10408 whole entry): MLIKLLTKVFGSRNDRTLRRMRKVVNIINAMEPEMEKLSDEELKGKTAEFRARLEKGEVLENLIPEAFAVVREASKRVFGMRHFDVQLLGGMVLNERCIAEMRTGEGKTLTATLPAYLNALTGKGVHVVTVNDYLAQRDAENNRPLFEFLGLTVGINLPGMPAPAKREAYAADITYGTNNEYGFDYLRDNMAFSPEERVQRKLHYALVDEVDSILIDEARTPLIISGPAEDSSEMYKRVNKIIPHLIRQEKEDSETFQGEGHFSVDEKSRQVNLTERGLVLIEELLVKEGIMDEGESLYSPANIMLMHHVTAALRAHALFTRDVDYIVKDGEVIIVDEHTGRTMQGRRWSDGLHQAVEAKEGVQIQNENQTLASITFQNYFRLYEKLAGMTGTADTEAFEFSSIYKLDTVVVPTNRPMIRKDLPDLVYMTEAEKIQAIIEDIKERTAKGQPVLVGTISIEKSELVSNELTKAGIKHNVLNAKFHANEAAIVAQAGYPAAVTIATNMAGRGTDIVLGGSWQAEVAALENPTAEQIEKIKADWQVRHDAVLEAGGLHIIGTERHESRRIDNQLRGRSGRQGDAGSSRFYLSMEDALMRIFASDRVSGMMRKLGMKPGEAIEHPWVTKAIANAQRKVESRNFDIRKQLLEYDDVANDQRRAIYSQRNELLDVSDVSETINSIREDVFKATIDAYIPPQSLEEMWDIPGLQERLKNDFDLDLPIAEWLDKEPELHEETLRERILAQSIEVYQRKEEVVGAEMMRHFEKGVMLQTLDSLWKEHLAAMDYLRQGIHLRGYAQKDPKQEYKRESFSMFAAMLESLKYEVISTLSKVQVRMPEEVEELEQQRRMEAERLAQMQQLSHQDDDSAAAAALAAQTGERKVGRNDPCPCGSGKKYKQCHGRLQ

Structure (SMILES)	Percent Effect [1]	Percent Effect [2]	Percent Effect [3]	Percent Effect [4]	Percent Effect [5]	Percent Effect [6]	Percent Effect [7]	Percent Effect [8]	Percent Effect [9]	Percent Effect [10]	Percent Effect [11]
CCc1nc(CCNC(=O)Nc2ccc(C(=O)NC)cc2C)cs1	-9.57%	0%	-0.875%	3.65%	-3.8%	-3.65%	4.18%	40.4%	-2.73%	-1.24%	-1.65%
Cc1nc(N2CCCC2)ncc1-c1cc(O)nc(N2CCCC2)n1	-4.52%	-1.33%	4.03%	6.18%	-4.13%	-2.64%	7.76%	-0.506%	2.12%	0%	-1.52%
Cc1cccc(C(=O)N(C)Cc2cc(Br)cs2)n1	-6.38%	5.26%	7.43%	4.27%	4.77%	0%	12.8%	-26.6%	4.25%	7.79%	0.914%
CCS(=O)(=O)N1CCC[C@]2(C(=O)N(C)C)CN(c3ccccn3)C[C@@H]2C1	-6.08%	5.33%	2.98%	0.0913%	4.05%	-50%	10.1%	-17%	3.12%	12.5%	-5.8%
Cn1cc(CN2CCC3(C2)CN(Cc2ccsc2)C3)cn1	-5.1%	2.6%	-2.26%	5.86%	3.64%	1.38%	10.5%	-4.61%	3.23%	8.64%	1.08%
Cc1cccc(CN2CCC3(CCCN(C(=O)NC4CC4)C3)C2=O)n1 (configuration not stated)	-0.773%	10.4%	-9.14%	-16.1%	-7.99%	5.81%	6.79%	11.4%	1.06%	1.28%	-9.83%
O=S(=O)(C1CC1)N1CCO[C@H]2[C@H](OCCN3CCCC3)CC[C@@H]21	0.18%	18.7%	-5.59%	-6.26%	5.6%	-62.2%	9.74%	17.6%	5.21%	20%	-11.8%
Cc1nc(CN2C[C@@H]3CN(C(=O)c4ccnnc4)C[C@@H]3C2=O)cs1	-4.78%	5.41%	6.23%	4.54%	-0.684%	2.23%	11.6%	-22.8%	3.24%	7.69%	4.63%
CCc1nnc2n1CCN(C(=O)c1cnc3ccccc3n1)C2	-4.63%	4.17%	-7.62%	28.2%	3.79%	17.2%	12.5%	-6.01%	5.26%	12.8%	-3.35%
COc1ccc(NC(=O)CCC2CCCN(Cc3ncon3)C2)c(C)c1 (configuration not stated)	-3.42%	2.67%	-0.626%	-0.0167%	-5.36%	-3.65%	22%	22.2%	6.01%	11.1%	-6.4%
CN(C)c1cc2c(nn1)CCN(C(=O)C1CCc3ccccc31)C2 (configuration not stated)	-6.92%	5.06%	-21.4%	3.81%	-0.283%	0.38%	-1.06%	15.8%	-5.42%	-8.86%	-2.71%
O=C(CCN1CCCC1=O)NCc1cccnc1Oc1ccccc1	-6.95%	-8.22%	0.461%	2.58%	0.595%	-1.2%	4.88%	-2.67%	1.04%	6.17%	-1.4%
Cc1ccoc1C(=O)N1CC[C@H]2OCC[C@@]2(COCc2ccncc2)C1	-0.155%	15.6%	3.21%	3.48%	2.07%	7.1%	17.2%	23.7%	7.41%	16.7%	-9.72%
Cc1cc(-c2cnc(N3CCNC(=O)C3)nc2-c2ccc(C)o2)on1	-8.2%	21.3%	3.79%	11.1%	1.38%	-6.76%	11.4%	29.2%	5.32%	11.5%	-16.5%
CC(=O)N1CCCC1c1nccnc1Nc1cccc(C)n1 (configuration not stated)	-1.59%	-5.33%	11.9%	5.31%	-1.57%	0.699%	1.15%	-9.62%	-1.06%	1.28%	4.34%
O=C(Cn1ccc2ccc(Br)cc21)NC[C@@H]1CCCN2CCCC[C@H]12	-9.26%	-4%	0.939%	-2.99%	-5.5%	-12.8%	2.03%	7.57%	0%	-56.4%	-8.03%
O=C1[C@H]2CN(Cc3nccs3)C[C@H]2CN1c1ccsc1	-6.53%	0%	8.27%	-7.06%	-2.25%	0.319%	12.4%	-3.04%	-1.08%	2.56%	-0.738%
CCN(Cc1ccc2c(c1)OCO2)C(=O)c1ccc(C)[nH]c1=O	-4.38%	13.2%	-8.05%	-3.99%	11.5%	-1.92%	11.9%	15.1%	10.3%	19.5%	-15.7%
O=S(=O)(Nc1cnn(C2CCOCC2)c1)c1c(F)cccc1F	1.19%	-2.6%	-13.6%	5.79%	-2.66%	-1.94%	10.4%	5.2%	2.12%	1.28%	-4.35%
O=C(NC1CC1)[C@@H]1CCO[C@@H]2CCN(Cc3ccsc3)C[C@H]21	-3.17%	-8.11%	8.56%	0.445%	-5.38%	3.5%	17.5%	3.93%	0%	0%	7.56%
c1cnnc(N2CCCC2CNCc2nc3ccccc3o2)c1 (configuration not stated)	-0.208%	2.74%	-3.71%	10.3%	0%	-3.19%	21%	-2.37%	15.6%	25.9%	-2.93%
CCOc1cccc(CNc2ccccc2C(=O)OC)c1O	2.18%	6.67%	-9.62%	-4.44%	-4.32%	-10.7%	19%	21.5%	3.17%	7.69%	-13.3%
